The subject of assay [1] is PRMT1 (protein arginine N-methyltransferase 1). As to the kind of experiment: small molecules binding arginine methyltransferase PRMT1 – biochemical, small-molecule microarray, 635 nm fluorescence, primary screen (AID 1088).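 Also: binding of Prmt1 protein to compounds spotted on small-molecule microarray slides.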 The following applies: higher = more signal.
Assay [2] in a line: growth effects on S. cerevisiae YJM789 – YJM789 clinical isolate, OD600, 24 h, basal, primary screen (AID 1089).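 Also: growth of clinical yeast isolate S. cerevisiae YJM 789 seeded 1000 cells per well; test concentration not given here.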 The note with it: higher = more signal, called active from +8 up or from −8 down.
Assay [3] can be described thus: S. pombe growth modifiers, basal conditions – strain 972, OD600, 24 h, no modulator, primary screen (AID 1090).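 Also: basal condition with compound alone and no growth modifier present; test concentration not given here.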 The note with it: S. pombe 972 growth, higher = more signal, called active from +8 up or from −8 down.
The nature of assay [4]: budding yeast growth modifiers under rapamycin – strain BY4716, OD600, 96 h, primary screen (AID 1091). Also: test concentration not given here. The following applies: S. cerevisiae BY4716 + rapamycin, higher = more signal, called active from +8 up or from −8 down.
Assay [5] concerns the target Torsin-1A-interacting protein 2 (Homo sapiens) (UniProt Q8NFQ8). The experiment in a line: small molecules binding lysate-expressed LULL1 – cell lysate, human LULL1 lysate, 635/667 nm fluorescence, primary screen (AID 1092).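 Also: probe is lysate of COS7 cells overexpressing human LULL1; score merges per-feature 667 nm fluorescence with signal-to-noise.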 The following applies: small-molecule microarray, hLULL1 lysate binding, 635 nm fluorescence; higher = more signal.
Assay [6] can be described thus: optical density change of DRC41 E. coli – strain DRC41, OD650, 24 h, E. coli filamentation project, primary screen (AID 1093).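 Also: MC1000 strain lacking acrAB efflux and sulA so SOS filamentation is blocked; test concentration not given here.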 The note with it: E. coli DRC41 growth, higher = more signal, called active from +8 up or from −8 down.
Assay [7] in a line: probe aLefty2 binding to arrayed compounds – biochemical, biotinylated probe, 635/667 nm fluorescence, primary screen (AID 1094).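 Also: score merges spot fluorescence near 667 nm with spot signal-to-noise ratio.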 The following applies: small-molecule microarray, higher = more signal.
Assay [8] relates to Noggin (protein binding on small-molecule microarray). The experiment in a line: small molecules binding Noggin protein – biochemical, 635/667 nm fluorescence, primary screen (AID 1095).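 Also: score merges 667 nm feature fluorescence with signal to noise over triplicate slides.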 The following applies: 635 nm fluorescence, higher = more signal.
The target in assay [9] is Neurogenic locus notch homolog protein 3 (Homo sapiens) (UniProt Q9UM47). The experiment in a line: small molecules binding NOTCH3 protein – biochemical, 635/667 nm fluorescence, primary screen (AID 1096). The note with it: small-molecule microarray, 635 nm fluorescence, higher = more signal.
Chain of Neurogenic locus notch homolog protein 3 (Homo sapiens) (Q9UM47 whole entry, looked up): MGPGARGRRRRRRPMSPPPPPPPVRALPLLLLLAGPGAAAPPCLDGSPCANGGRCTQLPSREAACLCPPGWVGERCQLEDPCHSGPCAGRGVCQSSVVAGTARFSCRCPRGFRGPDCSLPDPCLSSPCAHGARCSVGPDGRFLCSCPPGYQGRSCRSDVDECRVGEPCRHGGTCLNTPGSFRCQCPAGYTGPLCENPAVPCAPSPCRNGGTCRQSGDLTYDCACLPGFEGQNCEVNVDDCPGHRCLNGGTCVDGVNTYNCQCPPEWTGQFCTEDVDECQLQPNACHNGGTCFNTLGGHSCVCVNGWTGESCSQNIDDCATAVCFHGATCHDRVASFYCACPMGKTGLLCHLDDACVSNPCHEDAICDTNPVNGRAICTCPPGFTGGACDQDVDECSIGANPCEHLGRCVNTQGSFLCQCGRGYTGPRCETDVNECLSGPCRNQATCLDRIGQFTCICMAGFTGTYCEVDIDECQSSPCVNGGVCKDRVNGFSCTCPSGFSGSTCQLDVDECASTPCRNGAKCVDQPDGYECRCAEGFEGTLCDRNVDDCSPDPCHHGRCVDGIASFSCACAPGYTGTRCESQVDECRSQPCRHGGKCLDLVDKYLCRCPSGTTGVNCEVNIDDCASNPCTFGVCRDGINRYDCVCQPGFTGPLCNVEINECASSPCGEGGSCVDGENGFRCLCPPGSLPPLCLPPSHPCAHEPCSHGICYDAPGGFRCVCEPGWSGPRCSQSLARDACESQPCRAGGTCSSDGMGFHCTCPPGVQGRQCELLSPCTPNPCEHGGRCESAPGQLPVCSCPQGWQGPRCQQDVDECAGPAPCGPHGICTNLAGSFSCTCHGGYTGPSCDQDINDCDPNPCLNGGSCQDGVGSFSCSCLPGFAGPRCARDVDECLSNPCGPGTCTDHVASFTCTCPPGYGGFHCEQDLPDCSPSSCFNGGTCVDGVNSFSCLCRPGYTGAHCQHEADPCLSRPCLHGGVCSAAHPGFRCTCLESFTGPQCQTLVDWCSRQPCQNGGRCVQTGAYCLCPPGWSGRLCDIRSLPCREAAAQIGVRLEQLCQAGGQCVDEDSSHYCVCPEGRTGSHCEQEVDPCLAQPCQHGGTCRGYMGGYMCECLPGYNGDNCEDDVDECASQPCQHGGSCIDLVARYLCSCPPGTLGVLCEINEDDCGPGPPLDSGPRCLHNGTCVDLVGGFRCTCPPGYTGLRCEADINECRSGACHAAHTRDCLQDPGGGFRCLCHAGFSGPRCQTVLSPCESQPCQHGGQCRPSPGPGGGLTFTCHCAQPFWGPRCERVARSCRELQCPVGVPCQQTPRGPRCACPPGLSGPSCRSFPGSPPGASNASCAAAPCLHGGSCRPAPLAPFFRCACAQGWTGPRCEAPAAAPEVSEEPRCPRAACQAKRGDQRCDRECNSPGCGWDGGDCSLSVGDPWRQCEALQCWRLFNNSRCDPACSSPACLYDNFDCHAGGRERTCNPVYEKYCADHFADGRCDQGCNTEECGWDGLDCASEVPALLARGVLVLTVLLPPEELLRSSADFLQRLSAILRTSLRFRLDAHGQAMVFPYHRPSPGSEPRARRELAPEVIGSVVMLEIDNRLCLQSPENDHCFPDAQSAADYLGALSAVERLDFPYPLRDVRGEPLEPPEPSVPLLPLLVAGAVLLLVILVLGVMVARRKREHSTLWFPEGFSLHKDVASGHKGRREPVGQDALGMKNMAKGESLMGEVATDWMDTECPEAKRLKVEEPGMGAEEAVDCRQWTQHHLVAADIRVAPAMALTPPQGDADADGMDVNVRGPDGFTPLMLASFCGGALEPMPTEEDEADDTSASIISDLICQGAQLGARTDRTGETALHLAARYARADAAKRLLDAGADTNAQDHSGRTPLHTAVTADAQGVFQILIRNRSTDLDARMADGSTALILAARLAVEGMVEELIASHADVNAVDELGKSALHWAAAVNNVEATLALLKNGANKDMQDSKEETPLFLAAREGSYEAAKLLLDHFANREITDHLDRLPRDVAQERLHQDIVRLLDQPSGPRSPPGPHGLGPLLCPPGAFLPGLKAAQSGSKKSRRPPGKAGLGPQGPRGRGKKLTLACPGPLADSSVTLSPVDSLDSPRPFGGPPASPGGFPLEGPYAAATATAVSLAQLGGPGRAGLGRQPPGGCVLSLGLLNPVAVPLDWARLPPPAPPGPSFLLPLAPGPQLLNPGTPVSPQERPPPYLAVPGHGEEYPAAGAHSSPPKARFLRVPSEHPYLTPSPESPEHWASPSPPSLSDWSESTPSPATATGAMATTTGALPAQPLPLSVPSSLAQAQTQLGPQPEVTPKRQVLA
Assay [10] in a line: probe aEGFR binding to arrayed compounds – biochemical, biotinylated probe, 635/667 nm fluorescence, primary screen (AID 1097).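 Also: probe is a biotinylated anti-EGFR antibody binding compounds printed on slides; score combines fluorescence near 667 nm and signal to noise of each spot.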 The note with it: small-molecule microarray, higher = more signal.
In assay [11] the test system is Plasmodium falciparum Sir2 (PF13_0152, Sir2A). As to the kind of experiment: Plasmodium falciparum Sir2A binding compounds – biochemical, small-molecule microarray, 635 nm fluorescence, primary screen (AID 1098).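 Also: score merges spot fluorescence intensity with its signal-to-noise ratio.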 The following applies: fluorescence 635 nm, higher = more signal.
Assay [12] in a line: probe aDKK1 binding to arrayed compounds – biochemical, biotinylated probe, 635/667 nm fluorescence, primary screen (AID 1099).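 Also: score merges 667nm spot fluorescence with signal to noise across triplicate slides; reference of the scale not given here.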 The following applies: small-molecule microarray, higher = more signal.
The nature of assay [13]: probe aCHRDL2 binding to arrayed compounds – biochemical, biotinylated probe, 635/667 nm fluorescence, primary screen (AID 1100). The following applies: small-molecule microarray, higher = more signal.
Assay [14] in a line: change in splice reporter luminescence, either direction, cell-based, HEK293, spliceosome inhibition project, primary screen (AID 1101).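 Also: HEK293 cells carrying a splicing-competent luciferase reporter gene; test concentration not given here.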 The note with it: HEK293 splicing luciferase reporter, 24 h, higher = more signal, called active from +8 up or from −8 down.
The target in assay [15] is Fibroblast growth factor 10 (Homo sapiens) (UniProt O15520). The experiment in a line: compounds binding fibroblast growth factor 10 – biochemical, small-molecule microarray, 635 nm fluorescence, primary screen (AID 1102). The following applies: FGF10 binding, fluorescence 635 nm, higher = more signal.
Chain of Fibroblast growth factor 10 (Homo sapiens) (O15520 whole entry, looked up): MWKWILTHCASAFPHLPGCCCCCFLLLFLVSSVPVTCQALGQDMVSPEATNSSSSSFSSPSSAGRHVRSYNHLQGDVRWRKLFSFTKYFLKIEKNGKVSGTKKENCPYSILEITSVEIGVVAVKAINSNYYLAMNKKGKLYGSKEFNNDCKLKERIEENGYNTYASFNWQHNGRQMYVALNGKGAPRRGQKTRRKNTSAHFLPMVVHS
Assay [16] has as its system glycogen synthase kinase-3 (GSK3A per assay name; protocol says GSK3B). The experiment in a line: compounds binding glycogen synthase kinase-3 – biochemical, small-molecule microarray, 635 nm fluorescence, GSK3A, primary screen (AID 1103). Also: the record names both GSK3A and GSK3B. The following applies: fluorescence 635 nm, higher = more signal.
Assay [17] concerns the target Epidermal growth factor receptor (Homo sapiens) (UniProt P00533). As to the kind of experiment: compounds binding epidermal growth factor receptor – biochemical, small-molecule microarray, 635 nm fluorescence, primary screen (AID 1104).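 Also: score merges 667 nm emission intensity with spot signal to noise over triplicate slides.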 The following applies: EGFR binding, higher = more signal.
Assay [18] has as its target Follistatin-related protein 3 (Homo sapiens) (UniProt O95633). The experiment in a line: compounds binding follistatin-related protein 3 – biochemical, small-molecule microarray, 635 nm fluorescence, primary screen (AID 1105).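 Also: score merges emission near 667 nm and signal to noise per printed spot across three slides.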 The note with it: FSTL3 binding, higher = more signal.
Assay [19] addresses Dickkopf-related protein 1 (Homo sapiens) (UniProt O94907). The experiment in a line: small molecules binding DKK1 protein – biochemical, small-molecule microarray, 635 nm fluorescence scan, primary screen (AID 1106).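 Also: score merges emission near 667 nm with signal to noise over three replicate slides.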 The following applies: higher = more signal.
Assay [20] relates to Inhibin beta A chain (activin A). As to the kind of experiment: small molecules binding activin A – biochemical, small-molecule microarray, 635 nm fluorescence scan, primary screen (AID 1107).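 Also: mouse activin A protein probed at 4.33 µg/mL on printed slides; score merges bound-protein fluorescence near 667 nm with spot signal-to-noise.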 The following applies: INHBA, higher = more signal.

Activity calls are given as the source filed them.

Chain of Epidermal growth factor receptor (Homo sapiens) (P00533 whole entry, looked up): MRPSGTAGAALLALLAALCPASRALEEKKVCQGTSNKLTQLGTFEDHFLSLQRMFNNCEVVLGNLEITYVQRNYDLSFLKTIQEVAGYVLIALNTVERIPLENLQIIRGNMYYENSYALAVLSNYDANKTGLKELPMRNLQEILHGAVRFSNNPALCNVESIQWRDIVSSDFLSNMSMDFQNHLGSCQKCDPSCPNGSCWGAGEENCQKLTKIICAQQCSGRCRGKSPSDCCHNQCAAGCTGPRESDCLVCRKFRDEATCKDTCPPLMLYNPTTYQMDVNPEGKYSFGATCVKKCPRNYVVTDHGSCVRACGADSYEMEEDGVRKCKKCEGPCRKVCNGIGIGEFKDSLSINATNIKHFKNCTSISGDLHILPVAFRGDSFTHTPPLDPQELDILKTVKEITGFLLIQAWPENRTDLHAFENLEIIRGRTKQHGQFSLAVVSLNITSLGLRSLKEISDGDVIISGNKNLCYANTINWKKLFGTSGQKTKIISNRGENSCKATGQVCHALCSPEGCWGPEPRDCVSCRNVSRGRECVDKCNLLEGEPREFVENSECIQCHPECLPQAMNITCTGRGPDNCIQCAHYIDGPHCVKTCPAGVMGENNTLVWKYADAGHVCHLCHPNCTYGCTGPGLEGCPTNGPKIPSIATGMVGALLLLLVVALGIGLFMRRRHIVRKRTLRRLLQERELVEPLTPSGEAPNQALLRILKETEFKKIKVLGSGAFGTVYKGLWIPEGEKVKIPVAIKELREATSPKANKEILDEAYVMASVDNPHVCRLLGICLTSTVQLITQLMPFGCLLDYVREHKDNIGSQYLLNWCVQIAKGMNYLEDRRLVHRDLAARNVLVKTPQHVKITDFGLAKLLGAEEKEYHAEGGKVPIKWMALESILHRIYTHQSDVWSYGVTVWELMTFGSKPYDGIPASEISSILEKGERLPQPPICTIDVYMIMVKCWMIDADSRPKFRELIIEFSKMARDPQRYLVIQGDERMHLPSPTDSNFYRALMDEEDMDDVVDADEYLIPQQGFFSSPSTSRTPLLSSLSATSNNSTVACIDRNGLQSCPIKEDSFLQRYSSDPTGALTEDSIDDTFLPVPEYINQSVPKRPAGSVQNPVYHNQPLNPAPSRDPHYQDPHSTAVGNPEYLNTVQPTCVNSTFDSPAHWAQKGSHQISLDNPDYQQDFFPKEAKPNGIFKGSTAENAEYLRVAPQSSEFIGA
Chain of Torsin-1A-interacting protein 2 (Homo sapiens) (Q8NFQ8 whole entry, looked up): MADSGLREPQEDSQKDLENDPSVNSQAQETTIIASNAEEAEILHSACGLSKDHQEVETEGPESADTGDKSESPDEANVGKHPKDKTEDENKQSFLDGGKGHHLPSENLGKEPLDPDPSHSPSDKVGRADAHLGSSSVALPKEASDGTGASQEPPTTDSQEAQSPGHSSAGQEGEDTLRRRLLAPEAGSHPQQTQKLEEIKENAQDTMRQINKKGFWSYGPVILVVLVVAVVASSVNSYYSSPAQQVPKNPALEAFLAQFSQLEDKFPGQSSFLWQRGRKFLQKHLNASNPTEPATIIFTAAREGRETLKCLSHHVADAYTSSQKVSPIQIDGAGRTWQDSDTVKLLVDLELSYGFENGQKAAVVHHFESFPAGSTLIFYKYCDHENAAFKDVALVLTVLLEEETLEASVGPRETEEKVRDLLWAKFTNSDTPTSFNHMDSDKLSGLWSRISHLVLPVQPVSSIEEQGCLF
Chain of Dickkopf-related protein 1 (Homo sapiens) (O94907 whole entry, looked up): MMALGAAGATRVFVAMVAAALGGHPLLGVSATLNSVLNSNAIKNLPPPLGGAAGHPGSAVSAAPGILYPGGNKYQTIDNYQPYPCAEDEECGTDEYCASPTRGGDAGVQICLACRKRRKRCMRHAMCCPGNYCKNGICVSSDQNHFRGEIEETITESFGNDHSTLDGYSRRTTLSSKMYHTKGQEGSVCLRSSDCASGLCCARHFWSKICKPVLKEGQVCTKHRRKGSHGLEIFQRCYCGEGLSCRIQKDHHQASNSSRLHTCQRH
Chain of Follistatin-related protein 3 (Homo sapiens) (O95633 whole entry, looked up): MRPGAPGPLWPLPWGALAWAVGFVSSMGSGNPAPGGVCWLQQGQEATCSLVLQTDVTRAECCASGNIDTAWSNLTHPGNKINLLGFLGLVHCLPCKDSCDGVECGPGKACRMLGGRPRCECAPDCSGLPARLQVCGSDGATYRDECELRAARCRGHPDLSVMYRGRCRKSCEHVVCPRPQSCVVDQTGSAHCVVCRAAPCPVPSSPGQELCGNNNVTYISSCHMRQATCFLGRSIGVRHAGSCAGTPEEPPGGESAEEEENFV

Take `CO[C@@H]1C=CCC(=O)N2CCC[C@H]2C(=O)OC[C@@H](C)C(=O)OC[C@H]1C`: the composite z-score was 0.865 in [1]; -0.334 in assay [5]; -0.143 in assay [7]; 1.56 in assay [8]; -0.0741 in assay [9]; -0.0444 in [10]. For the same compound, the composite z-score is 1.1 in assay [11]; -0.21 in assay [12]; -0.822 in assay [13]; 0.441 in [15]; 0.484 in assay [16]; 0.521 in assay [17]. Moreover, the results for the composite z-score in assay [18], in assay [19] and in assay [20] were 1.44, 1.43 and 0.163, respectively. Besides, the z-score in [2] was -0.0313 (inactive); in assay [3] it was -1.32 (inactive); in [4], -0.918 (inactive); in assay [6], 0.872 (inactive); in [14], -0.497 (inactive).

For the compound `CO[C@H]1COC(=O)[C@H](C)NC(=O)CC=C[C@@H](C)[C@H](OC)COC(=O)[C@@H](OCc2ccccc2)C=C[C@@H]1C`, the composite z-score is 0.269 in assay [1]; -0.986 in assay [5]; -0.166 in assay [7]; 0.941 in assay [8]; -0.458 in assay [9]; -0.15 in [10]. Besides, the composite z-score was 0.68 in [11]; -0.747 in [12]; -1.33 in [13]; 0.0389 in assay [15]; 0.362 in assay [16]; 0.475 in assay [17]. For the same compound, the composite z-score was 0.492 in assay [18], 0.834 in assay [19] and 1.34 in [20]. Besides, the z-score was -0.365 (inactive) in [2]; -0.123 (inactive) in assay [3]; -0.118 (inactive) in assay [4]; 0.786 (inactive) in assay [6]; -0.00187 (inactive) in assay [14].

Regarding `CO[C@H]1COC(=O)CCC[C@@H](C)[C@H](OC)COC(=O)[C@@H]2CCCN2C(=O)CC=C[C@@H]1C`, the composite z-score is 1.53 in assay [1]; -1.77 in assay [5]; -0.183 in assay [7]; 1.82 in assay [8]; 0.473 in assay [9]; 0.0869 in [10]. Further, the composite z-score in [11] is 1.78; in assay [12], -0.313; in assay [13], -0.959; in [15], 0.269; in [16] it was 0.482; in assay [17] it was 0.802. Besides, the composite z-score in [18] is 1.02; in assay [19] it was 1.16; in assay [20], 1.26. Also, the z-score in [2] was -0.671 (inactive); in assay [3] it was 0.044 (inactive); in assay [4], -0.986 (inactive); in assay [6] it was -0.476 (inactive); in assay [14], -0.599 (inactive).

Turning to `CON=C1[C@H]2CCn3c(=O)n(-c4ccccc4)c(=O)n3[C@H]2[C@H](O)[C@@H]2O[C@H]12`, the composite z-score in assay [1] is 0.887; in assay [5], 0.456; in assay [7], -0.205; in [8] it was 1.02; in assay [9], 0.646; in assay [10], -0.177. The composite z-score in assay [11] is 0.555; in assay [12] it was -0.198; in assay [13], -0.67; in [15] it was 0.556; in assay [16] it was 0.81; in assay [17], 0.599. Moreover, the composite z-score in assay [18] worked out at 0.488; in assay [19], 0.332; in assay [20], 0.141. The z-score in assay [2] was -1.57 (inactive); in assay [3], -1.81 (inactive); in assay [4] it was 2.3 (inactive); in [6] it was -0.114 (inactive); in [14], -0.871 (inactive).

Take `CCOC(=O)[C@H](CC(C)C)NC(=O)CCC1CC(OC(=O)NCc2ccc3c(c2)OCO3)CC2(CCCC(COC(=O)NCC(c3ccccc3)c3ccccc3)O2)O1` (stereo not given in full): the composite z-score in assay [1] was 0.915; in assay [5], 1.6; in assay [7], -0.145; in [8] it was 0.617; in assay [9], 0.79; in assay [10], -0.0177. In addition, the composite z-score is 0.517 in assay [11]; -0.445 in assay [12]; -0.491 in [13]; 0.685 in assay [15]; 0.206 in [16]; -0.519 in assay [17]. The values for the composite z-score in [18], in assay [19] and in assay [20] were 0.503, 0.0925 and 0.155, respectively. In addition, the z-score is 0.417 (inactive) in assay [2]; 0.707 (inactive) in assay [3]; 0.34 (inactive) in [4]; 0.344 (inactive) in [6]; 0.907 (inactive) in [14].
